This note sets out measurements from PubChem BioAssay (NCATS).

A short description of experiment [1]: qHTS for Inhibitors of the Functional Ribonucleoprotein Complex (vRNP) of Lassa (LASV) Arenavirus: LASV Primary Screen - GLuc reporter signal (AID 1347082; calls by dose curve; tested in HEK293 reporter line; further: nearly all actives have a fitted effect of over 60% in size; further: potency means the concentration at half of the fitted maximal effect; on activity change, negative = inhibition: on the % scale 0 is the no-effect control and ±100 the full control effect). (In general: In qHTS, concentration-response curves come from the screen itself.)
The nature of experiment [2]: qHTS for Inhibitors of the Functional Ribonucleoprotein Complex (vRNP) of Lassa (LASV) Arenavirus: Viability assay - alamar blue signal for LASV Primary Screen (AID 1347083; calls by dose curve; tested in HEK293 reporter line; further: nearly all actives have a fitted effect of over 80% in size; further: potency means the concentration at half of the fitted maximal effect).
Experiment [3] can be described thus: qHTS for Inhibitors of the Functional Ribonucleoprotein Complex (vRNP) of Lymphocytic Choriomeningitis Arenaviruses (LCMV): Viability assay - alamar blue signal for LCMV Primary Screen (AID 1347085; calls by dose curve; tested in HEK293 reporter line; further: nearly all actives have a fitted effect of over 80% in size; further: potency means the concentration at half of the fitted maximal effect).
Experiment [4] in a line: Confirmatory qHTS to identify inhibitors of SARS-CoV-2 cell entry (AID 1645844). Further: potency means the concentration at half of the fitted maximal effect; nearly all actives have a fitted effect of over 45% in size. The method in brief:
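Luminescence from a luciferase reporter, read 48 hr after pseudotyped-particle addition, gives entry signal, normalised to spike-bearing PP wells and bald PP lacking fusion protein wells. Cells are Expi293F stably expressing human ACE2, compound-pretreated 1 hr.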

Experiment [5] can be described thus: Primary qHTS to identify inhibitors of SARS-CoV-2 cell entry (AID 1645846). Further: nearly all actives have a fitted effect of over 45% in size. Further: potency means the concentration at half of the fitted maximal effect. The note with it: activity change, negative = inhibition: at 57.1 µM (top of the series) unless noted. The method in brief:
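Inhibition of spike-mediated entry was scored in human ACE2-transfected Expi293F cells. Particles were MLV-pseudotyped with Wuhan-Hu-1 S carrying a 19-aa C-terminal deletion; signal was luciferase after two days, scaled between spike PP and fusion-protein-free PP.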

Another experiment concerns CRL-7250. As to the kind of experiment: qHTS assay to identify novel small-molecules to repurpose for Merkel cell carcinoma treatment (AID 1296009; active means well fitted inhibition curve with a large enough effect; further: nearly all actives have a fitted effect of over 60% in size). The following applies: MCC and control cell lines, CellTiter-Glo viability, 72 h; series mostly up to 92 µM. The method in brief:
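After compound transfer in DMSO, plates were kept 72 hr at 37 degree celsius. Luminescent ATP signal from CellTiter-Glo served as viability measure, normalized against DMSO and no-cell controls.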

Experiment [6] concerns the target Nucleoprotein (Lymphocytic choriomeningitis virus (strain Armstrong)) (UniProt P09992). As to the kind of experiment: qHTS for Inhibitors of the Functional Ribonucleoprotein Complex (vRNP) of Lymphocytic Choriomeningitis Arenaviruses (LCMV): LCMV Primary Screen - GLuc reporter signal (AID 1347086). Further: on the % scale 0 is the no-effect control and ±100 the full control effect; nearly all actives have a fitted effect of over 70% in size.
Experiment [7] is described as follows: Cytotoxicity counterscreen for inhibitors of SARS-CoV-2 cell entry (AID 1645845). Further: nearly all actives have a fitted effect of over 50% in size. An outline of the steps: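 48 h compound treatment (after 1 h preincubation), HEK293-ACE2 cells, 37 C/5% CO2; ATP luminescence endpoint; normalized to cell wells and media blanks.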
A general note: Counterscreens check selectivity or assay interference.

A short description of experiment [8]: VSVG counterscreen qHTS to identify inhibitors of SARS-CoV-2 cell entry (AID 1645847). Further: potency means the concentration at half of the fitted maximal effect; nearly all actives have a fitted effect of over 65% in size. An outline of the steps:
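Luminescence from a luciferase reporter, normalised to bald particle and VSV-G pseudotyped particle wells, is the read-out. Cells are HEK293 expressing human ACE2, exposed to compound 1 h before a 48 h particle infection at 37 °C.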

The nature of experiment [9]: qHTS profiling of the MIPE4 collection as inhibitors of Plasmodium falciparum (3D7) proliferation (AID 743344; call rule not given here;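 further: scaled between DMSO vehicle wells and 0.29 µM artemisinin as full inhibition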). The following applies: P. falciparum 3D7 in erythrocytes, SYBR Green DNA fluorescence, 72 h; at 28.5 µM (top of the series) unless noted. The method in brief: (§1)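 Erythrocytes infected with P. falciparum (0.3% parasitemia, 2.5% hematocrit) incubated with compounds 72 h at 37 C, 5% CO2. Lysis with saponin/Triton buffer containing SYBR Green I, overnight at room temperature in the dark; DNA fluorescence (485/535 nm) normalised to 0.29 uM artemisinin and DMSO.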

A short description of experiment [10]: qHTS profiling of the MIPE4 collection as inhibitors of Plasmodium falciparum (DD2) proliferation (AID 743345; call rule not given here). The following applies: P. falciparum Dd2 in erythrocytes, SYBR Green DNA, 72 h; at 28.5 µM (top of the series) unless noted. An outline of the steps: as §1
A short description of experiment [11]: qHTS profiling of the MIPE4 collection as inhibitors of Plasmodium falciparum (HB3) proliferation (AID 743347; call rule not given here;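 further: plate controls were DMSO vehicle wells for no effect and artemisinin wells for full effect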). The following applies: P. falciparum HB3 in erythrocytes, SYBR Green DNA, 72 h; at 28.5 µM (top of the series) unless noted. An outline of the steps: as §1
The target of experiment [12] is Bile acid receptor (Homo sapiens) (UniProt Q96RI1). Description: qHTS assay for small molecule agonists of farnesoid X receptor signaling (AID 588527).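 Further: 0% = vehicle basal and 100% = reference agonist.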 The following applies: HEK293T FXR-UAS-bla, beta-lactamase ratio, 16 h; activation: stronger effect = higher value. The method in brief: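 Agonist-mode beta-lactamase reporter in GeneBLAzer FXR-UAS-bla HEK293T cells, titration up to 92 uM, 16 h exposure at 37 C, CCF4 fluorescence. Response scaled to DMSO (0%) and 100 uM chenodeoxycholic acid (100%), then Hill-fitted for EC50 and efficacy.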

Results filed as inconclusive are left out. The source made the active and inactive calls. Unless noted, the call rests on the fitted dose curve.

Nucleoprotein (Lymphocytic choriomeningitis virus (strain Armstrong)), sequence (P09992 whole entry, looked up): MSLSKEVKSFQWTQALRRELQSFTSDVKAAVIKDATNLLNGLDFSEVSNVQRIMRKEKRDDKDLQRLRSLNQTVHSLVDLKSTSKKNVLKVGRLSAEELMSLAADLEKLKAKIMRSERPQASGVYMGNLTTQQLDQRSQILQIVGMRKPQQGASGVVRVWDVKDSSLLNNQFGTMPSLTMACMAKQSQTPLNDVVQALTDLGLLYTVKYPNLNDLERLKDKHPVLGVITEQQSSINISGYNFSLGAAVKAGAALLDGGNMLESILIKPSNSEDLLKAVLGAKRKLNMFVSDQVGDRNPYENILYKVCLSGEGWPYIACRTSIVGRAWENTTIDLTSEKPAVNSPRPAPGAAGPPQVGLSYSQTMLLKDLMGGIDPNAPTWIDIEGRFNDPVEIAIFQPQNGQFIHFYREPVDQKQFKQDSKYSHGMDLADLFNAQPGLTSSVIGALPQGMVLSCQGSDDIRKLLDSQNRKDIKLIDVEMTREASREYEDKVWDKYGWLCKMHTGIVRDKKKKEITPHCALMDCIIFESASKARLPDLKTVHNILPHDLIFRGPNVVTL
Bile acid receptor (Homo sapiens), sequence (Q96RI1 whole entry, looked up): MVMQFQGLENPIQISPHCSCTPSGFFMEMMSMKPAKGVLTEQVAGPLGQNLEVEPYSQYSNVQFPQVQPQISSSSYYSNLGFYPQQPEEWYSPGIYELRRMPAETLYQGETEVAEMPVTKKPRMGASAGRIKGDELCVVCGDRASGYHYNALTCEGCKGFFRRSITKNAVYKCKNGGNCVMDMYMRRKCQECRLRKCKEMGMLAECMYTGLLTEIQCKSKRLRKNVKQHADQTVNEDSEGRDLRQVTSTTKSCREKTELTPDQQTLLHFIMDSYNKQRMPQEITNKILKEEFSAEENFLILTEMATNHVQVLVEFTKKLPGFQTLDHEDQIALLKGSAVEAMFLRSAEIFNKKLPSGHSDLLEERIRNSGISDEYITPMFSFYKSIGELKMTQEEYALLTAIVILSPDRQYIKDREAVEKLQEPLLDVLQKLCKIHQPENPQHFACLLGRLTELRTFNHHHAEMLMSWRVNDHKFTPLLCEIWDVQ

In the case of `Nc1ccc(C(=O)Nc2cccc(-c3nc(N4CCOCC4)c4oc5ncccc5c4n3)c2)cn1`, the Potency entry (in experiment [1]; in the experiment on CRL-7250) was “inactive” each time. The Potency in [2] is 1.22 µM (active); in experiment [3] it was 0.968 µM (active); in experiment [4], 0.192 µM (active); in [5] it was 0.891 µM (active).

`CCC[C@@H](NC(=O)[C@@H]1[C@H]2CCC[C@@H]2CN1C(=O)[C@@H](NC(=O)[C@@H](NC(=O)c1cnccn1)C1CCCCC1)C(C)(C)C)C(=O)C(=O)NC1CC1`: the Potency result (in [1]; in experiment [2]; in experiment [6]; in the experiment with CRL-7250) was “inactive” throughout.

In the case of `COc1cc(NC(=O)c2ccc(-c3ccc(Cl)cc3)o2)cc(OC)c1`, the Potency is 34.3 µM (active) in [1], 15.3 µM (active) in experiment [2] and 21.7 µM (active) in [3]. Besides, the Potency result (in experiment [7]; in the experiment on CRL-7250) was “inactive” each time. The activity change, negative = inhibition in experiment [5] is -4.11%.

`CCC(c1ccc(O)cc1)C(CC)c1ccc(O)cc1` (stereo unspecified): the Potency entry (in [1]; in experiment [2]; in [3]; in the experiment with CRL-7250) was “inactive” in each case. The Potency was 27.1 µM (active) in experiment [4] and 30.4 µM (active) in [8]. Further, the activity change, negative = inhibition in [5] was -63.9%.

`CC=CCC=CCCC(=O)[C@H]1O[C@@H]1C(N)=O`: the parasite growth, % of DMSO control in experiment [9] worked out at 65.1%. The compound also showed a parasite growth remaining, % of DMSO control (lower = more inhibition) in experiment [10] of 87.5%. In experiment [11], this compound gave a growth, % of control of 71.3%. Also, the Potency entry (in experiment [1]; in [2]; in [3]; in experiment [6]; in the experiment with CRL-7250) was “inactive” throughout.

`CCCCCCCCCCCCCCCC(=O)O[C@H]1[C@@H](O)[C@@H](O)[C@@H]([C@H](NC(=O)[C@@H]2C[C@@H](CCC)CN2C)[C@H](C)Cl)O[C@@H]1SC`: the growth, % of control in experiment [11] was 81.5%. Further, the Potency entry in [1], in experiment [2], in experiment [3], in experiment [6], in experiment [7] and in [5] was “inactive” each time. Moreover, in the experiment on CRL-7250, the Potency entry was “inactive”.

Take `O=C(O)CCCc1c[nH]c2ccccc12`: in [12], the activation was -2.14% (inactive). Besides, the Potency entry (in experiment [1]; in experiment [2]; in [3]; in experiment [6]; in experiment [7]; with CRL-7250) was “inactive” in each case. The activity change, negative = inhibition in experiment [5] turned out to be 0.874%.

As for `Cc1cc(NC(=O)Nc2ccc(N(C)C)cc2)c2cc(F)cc(F)c2n1`, the Potency result (in experiment [1]; in [2]; in experiment [3]; in experiment [6]; in experiment [7]; in the experiment with CRL-7250) was “inactive” in each case. Also, in experiment [5], the activity change, negative = inhibition was -12.4% [at 27.1 µM].

With `O=C(CCN1CCN(C(=O)OCc2cc(Cl)cc(Cl)c2)CC1)c1ccc2[nH]c(=O)oc2c1`, the Potency result (in [1]; in experiment [2]; in experiment [3]; in experiment [6]; in experiment [7]; with CRL-7250) was “inactive” throughout. In addition, the activity change, negative = inhibition in experiment [5] is -26.2%.

On to `C[C@@H]1C(=O)O[C@H]2CC34[C@H]5C[C@@H](C(C)(C)C)C36[C@H](OC(=O)[C@@H]6O)O[C@@]4(C(=O)O5)[C@]21O` (stereo partly specified), for which the parasite growth, % of DMSO control in [9] turned out to be 77.1%. The same compound gave a growth, % of control in experiment [11] of 102%. The Potency entry in experiment [1], in experiment [2], in [3], in experiment [6], in experiment [7] and in experiment [5] was “inactive” each time. For the same compound, the Potency result in the experiment on CRL-7250 was “inactive”.

Consider `CC(=O)N1CCN(c2ccc(OCc3nn(C)c(C)c3-c3cccc4c(CCCOc5cccc6ccccc56)c(C(=O)O)n(Cc5cccnc5)c34)cc2)CC1`, for which the Potency entry (in experiment [1]; in experiment [2]; in experiment [6]; in the experiment on CRL-7250) was “inactive” each time.

On to `Cc1cnc(-c2cc(N3CCN(C(=O)CCS(C)(=O)=O)CC3)ncc2Cl)c(C)c1`, for which the Potency entry (in [1]; in experiment [2]; in experiment [3]; in experiment [6]; in experiment [7]; in the experiment on CRL-7250) was “inactive” in each case. Also, in [5], the activity change, negative = inhibition was -19%.
